Results as given in PubChem BioAssay AID1159580 (chemical genetic matrix, 2015).
Where “and” joins values, the source holds several entries; their conditions need not be identical. Equal entries are not always repeated. Among all 5,500 compounds or so, about 2,000 (36%) were called active. About 18% were inconclusive and are not listed. Cut-off read from the data, not from the text of the source: active = normalized growth mostly below about 0.91 (no sharp cut-off); inconclusive = no clear call, values can overlap the other calls; inactive = mostly above about 0.92. The list shows a part of the results.

Test: chemical genetic growth profiling, strain panel (AID 1159580);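 note: tested at 20 µM; growth read once vehicle control cultures reached saturation at 30 °C; 1 = growth at the plate median or of vehicle wells; lower values mean less growth of the strain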
Settings: S. cerevisiae deletion strains, growth OD

Measured: normalized growth

C=CC(C1=CC(=O)C(OC)=CC1=O)c1ccc(O)cc1 (configuration not stated)
inactive: locus YAL013W, strain DEP1, active compounds read low 1.04 | locus YAL021C, strain ccr4, active compounds read low 1.03 | locus YAL026C, strain drs2, active compounds read low 0.977 | locus YAL030W, strain snc1, active compounds read low 1.01 | locus YBL061C, strain skt5, active compounds read low 0.996 | locus YBR009C, strain hhf1, active compounds read low 0.99 | locus YBR021W, strain FUR4, active compounds read low 1.04 | locus YBR023C, strain chs3, active compounds read low 0.992 | locus YBR171W, strain sec66, active compounds read low 1.02 | locus YBR229C, strain ROT2, active compounds read low 0.945 | locus YBR231C, strain swc5, active compounds read low 0.989 | locus YBR279W, strain paf1, active compounds read low 1 | locus YCL011C, strain gbp2, active compounds read low 0.998 | locus YCL016C, strain dcc1, active compounds read low 0.99 | locus YCL029C, strain bik1, active compounds read low 0.987 | locus YCL069W, strain vba3, active compounds read low 1.01 | locus YCR088W, strain abp1, active compounds read low 1.02 | locus YDL005C, strain med2, active compounds read low 0.999 | locus YDL035C, strain GPR1, active compounds read low 0.974 | locus YDL040C, strain nat1, active compounds read low 0.999 | locus YDL074C, strain BRE1, active compounds read low 0.987 | locus YDL101C, strain DUN1, active compounds read low 0.986 | locus YDL185W, strain tfp1, active compounds read low 0.944 | locus YDL192W, strain arf1, active compounds read low 0.981 | locus YDR001C, strain nth1, active compounds read low 1.01 | locus YDR069C, strain doa4, active compounds read low 0.991 | locus YDR101C, strain arx1, active compounds read low 0.991 | locus YDR137W, strain rgp1, active compounds read low 0.989 | locus YDR150W, strain NUM1, active compounds read low 1.01 | locus YDR159W, strain sac3, active compounds read low 0.94 | locus YDR162C, strain NBP2, active compounds read low 0.942 | locus YDR195W, strain ref2 1.03 | locus YDR297W, strain sur2, active compounds read low 0.986 | locus YDR318W, strain mcm21, active compounds read low 0.953 | locus YDR334W, strain swr1, active compounds read low 1.02 | locus YDR335W, strain msn5, active compounds read low 1.01 | locus YDR388W, active compounds read low 0.964 | locus YDR392W, strain spt3, active compounds read low 0.825 | locus YDR502C, strain sam2, active compounds read low 0.967 | locus YEL003W, strain gim4, active compounds read low 0.979 | locus YEL037C, strain rad23, active compounds read low 1.01 | locus YEL061C, strain CIN8 (second series), active compounds read low 1.01 | locus YEL061C, strain CIN8, active compounds read low 0.992 | locus YER015W, strain faa2, active compounds read low 0.995 | locus YER016W, strain bim1, active compounds read low 1 | locus YER110C, active compounds read low 0.927 | locus YER111C, strain swi4, active compounds read low 0.998 | locus YER155C, strain BEM2 (second series), active compounds read low 0.891 | locus YER155C, strain BEM2, active compounds read low 1 | locus YER167W, strain BCK2, active compounds read low 0.973 | locus YFR010W, strain ubp6, active compounds read low 0.998 | locus YGL078C, strain dbp3, active compounds read low 0.985 | locus YGL086W, strain mad1, active compounds read low 1 | locus YGL167C, strain pmr1, active compounds read low 1.01 | locus YGL173C, strain kem1, active compounds read low 0.997 | locus YGL227W, strain vid30, active compounds read low 0.999 | locus YGL240W, strain doc1, active compounds read low 0.972 | locus YGL248W, strain PDE1, active compounds read low 0.992 | locus YGL253W, strain hxk2, active compounds read low 1.02 | locus YGR078C, strain PAC10, active compounds read low 1.01 | locus YGR135W, strain pre9, active compounds read low 0.963 | locus YGR252W, strain gcn5, active compounds read low 0.904 | locus YHR013C, strain ard1, active compounds read low 1.02 | locus YHR027C, strain rpn1, active compounds read low 0.995 | locus YHR030C, strain SLT2, active compounds read low 0.98 and 1.04 | locus YHR079C, strain IRE1 (second series), active compounds read low 0.982 | locus YHR079C, strain IRE1, active compounds read low 1.01 | locus YHR094C, strain hxt1, active compounds read low 0.96 | locus YHR129C, strain ARP1, active compounds read low 0.991 | locus YHR142W, strain chs7, active compounds read low 1.01 | locus YHR200W, strain rpn10, active compounds read low 0.965 | locus YIL066C, strain RNR3, active compounds read low 0.92 | locus YIL073C, strain SPO22, active compounds read low 0.964 | locus YIL125W, strain kgd1, active compounds read low 0.987 | locus YIR030C, strain dcg1, active compounds read low 0.991 | locus YJL092W, strain hpr5, active compounds read low 1 | locus YJL095W, strain BCK1 (second series), active compounds read low 0.998 | locus YJL095W, strain BCK1, active compounds read low 1.03 and 1.06 | locus YJL115W, strain asf1, active compounds read low 1.02 | locus YJL129C, strain trk1, active compounds read low 1.03 | locus YJL134W, strain LCB3, active compounds read low 0.978 | locus YJL154C, strain vps35, active compounds read low 1.01 | locus YJL164C, strain tpk1, active compounds read low 0.987 | locus YJL166W, strain qcr8, active compounds read low 1 | locus YJL168C, strain set2, active compounds read low 0.984 | locus YJL187C, strain SWE1 (second series), active compounds read low 0.997 | locus YJL187C, strain SWE1, active compounds read low 1 | locus YJR043C, strain POL32, active compounds read low 0.941 | locus YJR066W, strain TOR1, active compounds read low 0.983 | locus YJR075W, strain HOC1, active compounds read low 1.01 | locus YKL009W, strain mrt4, active compounds read low 0.957 | locus YKL068W, active compounds read low 0.971 | locus YKL085W, strain MDH1 (second series), active compounds read low 0.987 | locus YKL085W, strain MDH1, active compounds read low 0.987 | locus YKL160W, strain elf1, active compounds read low 0.985 | locus YKL190W, strain CNB1, active compounds read low 1.01 | locus YKR001C, strain vps1, active compounds read low 0.966 | locus YKR026C, strain gcn3, active compounds read low 1.01 | locus YKR091W, strain srl3, active compounds read low 1.01 | locus YLL001W, strain dnm1, active compounds read low 0.958 | locus YLL026W, active compounds read low 1 | locus YLL041C, strain sdh2, active compounds read low 1.01 | locus YLR027C, strain aat2, active compounds read low 1 | locus YLR039C, strain RIC1, active compounds read low 1.02 | locus YLR058C, strain SHM2, active compounds read low 0.925 | locus YLR102C, strain apc9, active compounds read low 0.984 | locus YLR113W, strain HOG1, active compounds read low 0.967 | locus YLR221C, strain rsa3, active compounds read low 0.989 | locus YLR258W, strain gsy2, active compounds read low 1.01 | locus YLR262C, strain YPT6 (second series), active compounds read low 0.996 | locus YLR262C, strain YPT6, active compounds read low 1.01 | locus YLR268W, strain sec22, active compounds read low 1.01 | locus YLR320W, strain mms22, active compounds read low 0.988 | locus YLR330W, strain CHS5, active compounds read low 1 | locus YLR342W, strain FKS1 (second series), active compounds read low 0.935 | locus YLR342W, strain FKS1, active compounds read low 0.987 | locus YLR357W, strain rsc2, active compounds read low 0.993 | locus YLR370C, strain arc18, active compounds read low 1.01 | locus YLR371W, strain rom2, active compounds read low 0.965 | locus YLR384C, strain iki3, active compounds read low 1.03 | locus YLR418C, strain cdc73, active compounds read low 0.933 | locus YML016C, strain PPZ1, active compounds read low 0.976 | locus YML032C, strain rad52, active compounds read low 0.947 | locus YML120C, strain ndi1, active compounds read low 1 | locus YML124C, strain tub3, active compounds read low 0.99 | locus YMR058W, strain fet3, active compounds read low 1.01 | locus YMR078C, strain ctf18, active compounds read low 0.989 | locus YMR125W, strain sto1, active compounds read low 1.02 | locus YMR129W, active compounds read low 1 | locus YMR205C, strain PFK2, active compounds read low 0.992 | locus YMR223W, strain ubp8, active compounds read low 0.967 | locus YMR231W, strain pep5, active compounds read low 1.01 | locus YMR263W, strain SAP30, active compounds read low 1.01 | locus YMR307W, strain GAS1, active compounds read low 1.06 | locus YNL067W, strain RPL9B, active compounds read low 1.06 | locus YNL071W, strain lat1, active compounds read low 1.01 | locus YNL153C, strain GIM3, active compounds read low 1.01 | locus YNL183C, strain NPR1, active compounds read low 0.983 | locus YNL209W, strain ssb2, active compounds read low 0.994 | locus YNL233W, strain BNI4, active compounds read low 1.01 | locus YNL248C, strain rpa49, active compounds read low 1 | locus YNL250W, strain rad50, active compounds read low 0.98 | locus YNL271C, strain bni1, active compounds read low 0.99 | locus YNL298W, strain CLA4, active compounds read low 0.961 | locus YNL307C, strain MCK1, active compounds read low 0.969 | locus YNL322C, strain KRE1 (second series), active compounds read low 0.981 | locus YNL322C, strain KRE1, active compounds read low 0.994 | locus YNR049C, strain mso1, active compounds read low 1.01 | locus YNR052C, strain pop2, active compounds read low 0.981 | locus YOL012C, strain htz1 1.04 | locus YOL147C, strain pex11, active compounds read low 0.969 | locus YOR001W, strain rrp6, active compounds read low 0.986 | locus YOR061W, strain CKA2, active compounds read low 0.954 | locus YOR069W, strain VPS5, active compounds read low 0.986 | locus YOR070C, strain gyp1, active compounds read low 0.982 | locus YOR080W, strain dia2, active compounds read low 0.992 | locus YOR083W, strain WHI5, active compounds read low 0.977 | locus YOR106W, strain vam3, active compounds read low 0.989 | locus YOR136W, strain idh2, active compounds read low 0.976 | locus YOR144C, strain elg1, active compounds read low 0.98 | locus YOR184W, strain ser1, active compounds read low 0.941 | locus YOR231W, strain MKK1, active compounds read low 1.03 | locus YOR265W, strain rbl2, active compounds read low 1 | locus YOR270C, strain vph1, active compounds read low 1.02 | locus YOR290C, strain snf2, active compounds read low 0.984 | locus YOR316C, strain cot1, active compounds read low 0.982 | locus YPL051W, strain arl3, active compounds read low 0.979 | locus YPL078C, strain atp4, active compounds read low 0.98 | locus YPL106C, strain sse1, active compounds read low 1.01 | locus YPL240C, strain hsp82, active compounds read low 1.01 | locus YPL241C, strain CIN2, active compounds read low 0.983 | locus YPL256C, strain CLN2, active compounds read low 1.06 | locus YPR119W, strain clb2, active compounds read low 0.99 | locus YPR141C, strain kar3, active compounds read low 0.984 | locus YPR163C, strain tif3, active compounds read low 0.979 | locus YPR167C, strain met16, active compounds read low 0.974 | strain wtn01, active compounds read low 0.994
